# FECH inh: blocks human mitochondrial ferrochelatase activity. P22830. purified FECH, Ni-mesoporphyrin absorbance 550 nm. calls only at 10 µM (by protocol). actives 3.3% (n = 20,000). AID 1671448;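 active means enzyme reaction rate more than 3 SD below the solvent-only control wells on the same plate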;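 further: lower slope than DMSO wells means FECH inhibition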
# Target sequence (P22830 whole entry, looked up): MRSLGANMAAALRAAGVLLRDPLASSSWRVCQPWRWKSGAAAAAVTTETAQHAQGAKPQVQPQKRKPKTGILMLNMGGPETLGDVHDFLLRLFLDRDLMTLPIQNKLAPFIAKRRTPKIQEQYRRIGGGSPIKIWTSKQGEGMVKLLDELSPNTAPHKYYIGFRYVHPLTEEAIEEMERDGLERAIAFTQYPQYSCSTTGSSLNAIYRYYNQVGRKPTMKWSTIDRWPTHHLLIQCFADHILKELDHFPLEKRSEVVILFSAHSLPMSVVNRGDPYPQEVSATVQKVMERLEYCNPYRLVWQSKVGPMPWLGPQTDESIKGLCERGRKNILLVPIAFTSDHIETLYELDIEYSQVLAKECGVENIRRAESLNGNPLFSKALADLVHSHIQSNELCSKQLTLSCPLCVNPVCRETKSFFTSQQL
# Starred values were filed as active, the others as inactive; i = inactive; + = active, no number. This is one part of a sample in which hits are shown more often than they occur.
SMILES,FECH inh
O=C(Cc1ccc(O)cc1)NCC1CCCN(Cc2ccncc2)C1 (stereo not given),i
Cc1cc(C(=O)N(Cc2ccsc2)CC2CCCO2)cc(=O)[nH]1 (stereo not given),i
Cc1ccc(N2C(=O)CCS2(=O)=O)cc1S(=O)(=O)Nc1c(C)cccc1C,i
Cc1ccc(Cl)cc1NC(=O)N1CCC(n2cnc3cccnc32)CC1,i
CCCn1c(CNS(=O)(=O)c2ccc(CC(C)C)cc2)nc2cccnc21,+
CCCn1cnc2nc(CSc3ccccc3NC(=O)c3ccc(F)cc3)cc(=O)n21,+
Cc1ccc(-c2cc(C(=O)N3CCCN(CC4CC4)C(C(C)C)C3)n[nH]2)o1 (stereo not given),i
CC(C)Cn1c(CN2CCN(c3ncc(F)cn3)CC2)nc2ccccc21,i
CCC(C)NC(=O)Cn1c(=O)n(Cc2ccc(C(=O)NC)cc2)c(=O)c2cc(OC)c(OC)cc21 (stereo not given),+
Cc1cccc(Nc2nc(NC3CCCC3)nc3c2cnn3-c2ccccc2)c1,i
CN(Cc1cn[nH]c1C(=O)O)C1Cc2ccccc2C1,i
Cc1ccc(CNC(=O)c2[nH]cnc2C(=O)NC2CCCCC2)o1,i
CCCCOc1ccc(S(=O)(=O)N2CCN(c3nc(C)cc(N4CCCCC4)n3)CC2)cc1,i
CCOC(=O)CCc1c(C)nc2nc(CNc3ccccc3Cl)[nH]n2c1=O,i
CC(C)Cc1ccc(S(=O)(=O)NCCn2c(-c3ccccc3)nc3cccnc32)cc1,i
CCOc1ccc(C(=O)Nc2sc3c(c2-c2nc4ccccc4s2)CCN(C(C)=O)C3)cc1,i
O=C(CCN1CCN(CCc2ccncc2)CC1)NC1CCCCCC1,i
Cc1ccccc1N1C(=O)N(Cc2ccc(C(C)(C)C)cc2)c2ccccc2S1(=O)=O,i
CN(Cc1ncc[nH]1)C(=O)COc1ccc(F)cc1,i
CCOC(=O)CCc1c(C)nc2nc(CNc3ccccc3OC)[nH]n2c1=O,i
O=C(CN1c2ccc(Br)cc2-c2ccccc2S1(=O)=O)NCc1ccccn1,+
COc1ccc(OCCNS(=O)(=O)c2cc(N3C(=O)CCS3(=O)=O)ccc2C)cc1,i
COCCn1c(CNS(=O)(=O)c2ccc(C(C)C)cc2)nc2cccnc21,i
Cc1cnc(NCc2ccc(C(=O)N(C)C)o2)nc1N(C)C,i
COc1ccc(CN2CCCN(CC(=O)Nc3ccc4c(c3)OCCO4)S2(=O)=O)cc1,i
SMILES,FECH inh
Cc1cc(C)n2nc(CN(C(=O)C3CCCCC3)c3ccc(Cl)cc3)nc2n1,+
Cc1noc2ccc(CN3CCC(c4cc(CC(=O)O)[nH]n4)CC3)cc12,i
Cc1ccc(CNC(=O)c2[nH]cnc2C(=O)NCCC(C)C)o1,i
COc1ccc(Cl)cc1NC(=O)CN1C(=O)CN(C)C(=O)c2ccccc21,i
CCc1cc(Sc2ccccc2NC(=O)c2ccccc2OC)n2ncnc2n1,i
Cc1ccc(N2C(=O)N(Cc3cc(F)cc(F)c3)c3ccccc3S2(=O)=O)c(C)c1,+
O=C(Nc1nccs1)C1CCN(c2ncnc3c2nc2n3CCCCC2)CC1,i
Cc1ccc(S(=O)(=O)N(Cc2nc3nc(C)cc(C)n3n2)c2ccccc2)cc1,i
COc1ccc(NC(=O)C2CCCN2S(=O)(=O)c2ccc3c(c2)CCCC(=O)N3)cc1OC (stereo not given),i
O=C(c1cn[nH]n1)N1CCN(C(=O)C2CCCCC2)CC1,i
Cc1cccc(CN2CCCN(CC(=O)Nc3ccccc3)S2(=O)=O)c1,i
COc1ccc2c(c1)C=C(C(=O)NCCc1ccc(S(N)(=O)=O)cc1)CO2,i
CC(c1cncs1)N(C)Cc1cnc2c(-c3ccccc3)cnn2c1 (stereo not given),i
Cc1ccc(CN2CCCN(CC(=O)Nc3ccc(F)cc3)S2(=O)=O)cc1,i
Cc1ccc(CN2CC(=O)N(Cc3ccccc3)c3ccccc3S2(=O)=O)cc1,i
Cc1ccc(NCc2cc(=O)n3[nH]c(-c4ccc(C(C)(C)C)cc4)nc3n2)cc1Cl,i
CCCC(=O)N(Cc1nc2nc(C)cc(C)n2n1)c1ccccc1,+
Fc1cccc(F)c1CCC1CCCN(Cc2cscn2)C1 (stereo not given),i
CCc1cc(N2CCC3(CC2)CNC(=O)C3)nc(N2CCCC2)n1,i
Cc1cccc(C(C)C)c1NC(=O)CN1c2ccc(Br)cc2-c2ccccc2S1(=O)=O,i
CCN(Cc1nc(COC)no1)C(=O)c1cc2ccccc2s1,i
CCc1ccccc1NC(=O)N1CCN(c2cc(-c3cccc(C)c3)ncn2)CC1,i
CC(C)C(=O)Nc1nc2n(n1)C(c1c(F)cccc1Cl)C=C(c1ccccc1)N2 (stereo not given),+
COc1ccc(CC(=O)N(Cc2nc3nc(C)cc(C)n3n2)c2ccc(Cl)cc2)cc1,i
CCCSCCCNC(=O)c1cc2n(n1)CC(C)(C(=O)NCc1ccc(F)cc1)N(C)C2=O (stereo not given),i
SMILES,FECH inh
CCCCNC(=O)CSC1=NS(=O)(=O)c2ccccc2N1CC,+
Cc1ccccc1-c1noc(C2CCN(C(=O)C(C)NC(=O)c3ccco3)CC2)n1 (stereo not given),i
Cc1ccc(CNC(=O)c2ccc(Nc3cc(-c4ccccc4)ncn3)cc2)cc1,i
CCCc1c(C)nc2nc(-c3ccco3)[nH]n2c1=O,i
Cc1ccc(NCc2cc(=O)n3[nH]c(NCc4ccccc4)nc3n2)cc1Cl,i
Cc1ccc(NC(=O)CN2CCN(Cc3cccc(Cl)c3)S2(=O)=O)cc1,+
COc1cccc(NC(=O)CN2CCN(Cc3ccc(F)cc3)S2(=O)=O)c1,i
CCCc1nc(CN(CC)C(=O)c2cc(-c3ccccc3)on2)no1,i
CC(C)(C)c1oc(C(N)=O)cc1CN1CCOC(Cc2ccccc2)C1 (stereo not given),i
CCS(=O)(=O)N1CCN(c2cc(-c3cccc(OC)c3)ncn2)CC1,i
CCCNCc1cc(=O)n2[nH]c(NCc3ccc(OC)cc3)nc2n1,+
CN(Cc1ncc[nH]1)Cc1ccccc1CN1CCCC1,i
Cc1ccc(CN2CCN(CC(=O)Nc3ccc(C)cc3)S2(=O)=O)cc1,i
Cc1nc(C(=O)N2CC[C@@H](c3ccc4ccccc4c3)[C@H](O)C2)c(C)o1,i
CN(CCC1CCOCC1)c1nccc(N2CCC(O)C2)n1 (stereo not given),i
COC(=O)c1cc(NC(=O)CN2c3ccc(F)cc3-c3ccccc3S2(=O)=O)cc(C(=O)OC)c1,+
CN(CCNC(=O)C1CCN(c2ccc(-c3cccs3)nn2)CC1)C1CCCCC1,i
CC(C)(C)CNC(=O)c1nc[nH]c1C(=O)NCc1ccccc1,i
COCC1(Cn2cnc(-c3ccccc3)c2-c2cccc3cnccc23)CC1,+
COc1cccc(NC(=O)CN2CCCN(Cc3ccccc3)S2(=O)=O)c1,i
Cc1ccc(NC(=O)COc2ccccc2)cc1OCc1cc(=O)n2cccc(C)c2n1,+
Cc1ccc(CN2CCN(CC(=O)Nc3cccc(Cl)c3C)S2(=O)=O)cc1,i
CCOC(=O)c1cc2ccsc2n1CC(=O)Nc1cccc(F)c1,i
CCN1C(SCC(=O)Nc2c(C)cc(C)cc2C)=NS(=O)(=O)c2ccccc21,+
CCn1c(=O)n(CCOc2ccc(F)cc2)c(=O)c2cnc(-c3ccc(Cl)cc3)nc21,+
CSc1cccc(N2C(=O)N(CC(=O)NC3CCCCC3)c3ccccc3S2(=O)=O)c1,i
COc1ccc(CNc2nc3nc(CNc4ccccc4)cc(=O)n3[nH]2)cc1,i
Cc1ccccc1-c1cc(O)c2c(c1)CN(Cc1cn(C)nc1C)CCO2,i

# From PubChem BioAssay
